This is an account of results in PubChem BioAssay (Tox21).

The structures appear in SMILES notation. Results filed as inconclusive are left out. Active and inactive are the calls of the source. Unless noted, the call rests on the fitted dose curve; in most records, active means well fitted curve in the direction sought with a large enough effect in the repeat runs; inconclusive means weak or mixed curves; inactive means no such curve, though single readings can be large; an effect the other way counts as inactive or inconclusive.

Assay [1] is described as follows: qHTS assay to test for compound auto fluorescence at 535 nm (green) in HEK293 cells (AID 720680). In general terms: qHTS replaces the single test concentration by a dilution series.
Assay [2] is described as follows: qHTS assay to test for compound auto fluorescence at 460 nm (blue) in HEK293 cell free culture (AID 720681). In a few lines: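 Compounds were added to cell-free DMEM with 10% FBS and fluorescence read directly. The blue channel used 405 nm excitation and 460 nm emission, with triamterene as the reference fluorophore.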
A short description of assay [3]: qHTS assay to test for compound auto fluorescence at 535 nm (green) in HEK293 cell free culture (AID 720682). In a few lines: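 Using fluorescein as calibrant, autofluorescence was quantified at 485/535 nm in cell-free DMEM containing 10% FBS after pintool addition of compound or vehicle.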
Assay [4] can be described thus: qHTS assay to test for compound auto fluorescence at 590 nm (red) in HEK293 cell free culture (AID 720683). In a few lines: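 Cell-free wells of DMEM with 10% FBS received compound, and intrinsic fluorescence was read at excitation/emission 540/590 nm. Values expressed as equivalence to Rose Bengal sodium.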
A short description of assay [5]: qHTS assay to test for compound auto fluorescence at 590 nm (red) in HepG2 cell free culture (AID 720684). Put shortly: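 Compounds are added to culture medium (MEM, 10% FBS) lacking cells, then fluorescence is read at excitation 540 nm, emission 590 nm, with Rose Bengal sodium as the equivalency standard.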
Assay [6] can be described thus: qHTS assay to test for compound auto fluorescence at 460 nm (blue) in HepG2 cell free culture (AID 720685). In a few lines:
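Compound (23 nL) or DMSO pinned into cell-free MEM with 10% FBS; blue fluorescence read at 405/460 nm excitation/emission, expressed as auto-fluorescence equivalency to triamterene.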

A short description of assay [7]: qHTS assay to test for compound auto fluorescence at 535 nm (green) in HepG2 cell free culture (AID 720686).
The nature of assay [8]: qHTS assay to test for compound auto fluorescence at 460 nm (blue) in HepG2 cells (AID 720687). Put shortly:
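HepG2 cells in MEM with 10% FBS, attached overnight at 37 C, were exposed to compound or DMSO for 1 hr at 37 C, 5% CO2. Blue fluorescence was read at 405/460 nm, with triamterene as reference fluorophore.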

Assay [9] can be described thus: qHTS assay to identify small molecule antagonists of the glucocorticoid receptor (GR) signaling pathway - cell viability counter screen (AID 720693). Further: nearly all actives have a fitted effect of over 55% in size.
Assay [10] is described as follows: qHTS assay for identifying genotoxic compounds that show differential cytotoxicity against isogenic chicken DT40 cell lines with known DNA damage response pathways - Rev3 mutant cell line (AID 743014). Further: nearly all actives have a fitted effect of over 55% in size.
Assay [11] is described as follows: qHTS assay for identifying genotoxic compounds that show differential cytotoxicity against isogenic chicken DT40 cell lines with known DNA damage response pathways - Rad54/Ku70 mutant cell line (AID 743015). Further: nearly all actives have a fitted effect of over 60% in size.
Assay [12] can be described thus: qHTS assay to identify small molecule antagonists of the androgen receptor (AR) signaling pathway - cell viability counter screen (AID 743033; further: nearly all actives have a fitted effect of over 45% in size).
Assay [13] is described as follows: qHTS assay to identify small molecule antagonists of the androgen receptor (AR) signaling pathway using the MDA cell line - cell viability counter screen (AID 743041; further: nearly all actives have a fitted effect of over 45% in size). In a few lines: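 Same-well cytotoxicity was assessed by CellTiter-Fluor in MDA-kb2 AR-luc cells after 16 h of compound treatment under R1881 agonism.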
Assay [14] concerns the target Glucocorticoid receptor (Homo sapiens) (UniProt P04150). The assay can be described thus: qHTS assay to identify small molecule agonists of the glucocorticoid receptor (GR) signaling pathway (AID 720691; active means well fitted activation curve with a large enough effect in the signal ratio in the repeat runs, not every such curve was filed as active; the % refers to the signal ratio). Put shortly:
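Reporter read-out: fluorescence intensity following 2 h room-temperature LiveBLAzer B/G FRET substrate loading. Prior step: GR-bla HeLa cells held 4 h, then treated 18 h at 37 C.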

The target is the same in assay [15]. Nature of the assay: qHTS assay to identify small molecule antagonists of the glucocorticoid receptor (GR) signaling pathway (AID 720692; active means well fitted inhibition curve with a large enough effect in the signal ratio in the repeat runs, not every such curve was filed as active; the % refers to the signal ratio). Put shortly: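 Dexamethasone (5 nM final) stimulated a stably integrated GRE-beta-lactamase reporter in HeLa cells during 18 h co-incubation with compounds; signal was quantified as fluorescence intensity of B/G FRET substrate after 2 h.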

A short description of assay [16]: qHTS assay for identifying genotoxic compounds that show differential cytotoxicity against isogenic chicken DT40 cell lines with known DNA damage response pathways - wild type cell line (AID 743012). Further: nearly all actives have a fitted effect of over 60% in size. Further: potency means the concentration at half of the fitted maximal effect. In a few lines: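 Using parental DT40 (300 cells/well), compounds delivered in DMSO incubate 40 h at 37 C/5% CO2. CellTiter-Glo reagent then stands 30 min at room temperature, and luminescence gives cell viability.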

In assay [17] the target is Androgen receptor (Homo sapiens) (UniProt P10275). The assay can be described thus: qHTS assay to identify small molecule antagonists of the androgen receptor (AR) signaling pathway (AID 743035; active means well fitted inhibition curve with a large enough effect in the signal ratio in the repeat runs, not every such curve was filed as active; the % refers to the signal ratio). Put shortly: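 Using qHTS, AR-UAS-bla GripTite HEK293 cells received compound, then R1881, and were cultured 16 h at 37C/5% CO2 before a 2 h room-temperature LiveBLAzer B/G FRET substrate step and fluorescence measurement.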

The target is the same in assay [18]. The assay can be described thus: qHTS assay to identify small molecule agonists of the androgen receptor (AR) signaling pathway (AID 743036; active means well fitted activation curve with a large enough effect in the signal ratio in the repeat runs, with a control signal flat, not every such curve was filed as active; the % refers to the signal ratio). In a few lines:
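In this Tox21 qHTS, 2,000 HEK293 AR-bla cells per well were incubated with compounds for 16 h at 37C and 5% CO2. Fluorescence intensity was recorded 2 h after adding LiveBLAzer B/G FRET substrate at room temperature.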

Assay [19] shares this target. Nature of the assay: qHTS assay to identify small molecule agonists of the androgen receptor (AR) signaling pathway using the MDA cell line (AID 743040; further: nearly all actives have a fitted effect of over 20% in size). Put shortly:
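Human breast carcinoma MDA-kb2 reporter cells (MMTV-luc, AR/GR elements) were treated for 16 h at 37C in 0% CO2 following a 5 h settling period. Signal was quantified by ONE-Glo luminescence.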

The target is the same in assay [20]. The assay can be described thus: qHTS assay to identify small molecule antagonists of the androgen receptor (AR) signaling pathway using the MDA cell line (AID 743042; further: nearly all actives have a fitted effect of over 55% in size). In a few lines: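 MDA-kb2 breast carcinoma cells carrying MMTV-luciferase (AR/GR responsive) were co-treated with compounds and the agonist R1881 for 16 h at 37C. Inhibition read as ONE-Glo luminescence; CellTiter-Fluor fluorescence measured in parallel for cytotoxicity.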

Glucocorticoid receptor (Homo sapiens), sequence (P04150 whole entry, looked up): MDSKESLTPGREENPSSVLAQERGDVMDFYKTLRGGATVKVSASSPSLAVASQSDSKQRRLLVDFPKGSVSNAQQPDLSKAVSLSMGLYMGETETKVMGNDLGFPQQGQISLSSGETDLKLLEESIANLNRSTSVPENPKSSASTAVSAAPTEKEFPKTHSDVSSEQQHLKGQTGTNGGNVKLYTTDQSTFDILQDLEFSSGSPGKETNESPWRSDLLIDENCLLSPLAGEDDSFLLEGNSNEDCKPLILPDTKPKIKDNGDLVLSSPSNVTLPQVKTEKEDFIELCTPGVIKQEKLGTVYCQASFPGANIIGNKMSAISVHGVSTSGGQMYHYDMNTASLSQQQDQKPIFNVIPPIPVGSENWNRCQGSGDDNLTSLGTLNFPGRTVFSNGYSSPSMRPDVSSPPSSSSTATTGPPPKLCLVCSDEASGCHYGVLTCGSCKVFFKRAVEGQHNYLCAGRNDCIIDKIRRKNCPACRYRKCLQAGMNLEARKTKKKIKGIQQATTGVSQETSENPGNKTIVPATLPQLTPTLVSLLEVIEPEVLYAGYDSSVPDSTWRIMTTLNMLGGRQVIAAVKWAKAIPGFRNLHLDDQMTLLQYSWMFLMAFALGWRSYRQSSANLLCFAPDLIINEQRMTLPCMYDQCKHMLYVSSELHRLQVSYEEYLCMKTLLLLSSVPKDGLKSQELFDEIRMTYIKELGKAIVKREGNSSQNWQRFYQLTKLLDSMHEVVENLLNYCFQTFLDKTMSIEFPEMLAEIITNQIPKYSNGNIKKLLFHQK
Androgen receptor (Homo sapiens), sequence (P10275 whole entry, looked up): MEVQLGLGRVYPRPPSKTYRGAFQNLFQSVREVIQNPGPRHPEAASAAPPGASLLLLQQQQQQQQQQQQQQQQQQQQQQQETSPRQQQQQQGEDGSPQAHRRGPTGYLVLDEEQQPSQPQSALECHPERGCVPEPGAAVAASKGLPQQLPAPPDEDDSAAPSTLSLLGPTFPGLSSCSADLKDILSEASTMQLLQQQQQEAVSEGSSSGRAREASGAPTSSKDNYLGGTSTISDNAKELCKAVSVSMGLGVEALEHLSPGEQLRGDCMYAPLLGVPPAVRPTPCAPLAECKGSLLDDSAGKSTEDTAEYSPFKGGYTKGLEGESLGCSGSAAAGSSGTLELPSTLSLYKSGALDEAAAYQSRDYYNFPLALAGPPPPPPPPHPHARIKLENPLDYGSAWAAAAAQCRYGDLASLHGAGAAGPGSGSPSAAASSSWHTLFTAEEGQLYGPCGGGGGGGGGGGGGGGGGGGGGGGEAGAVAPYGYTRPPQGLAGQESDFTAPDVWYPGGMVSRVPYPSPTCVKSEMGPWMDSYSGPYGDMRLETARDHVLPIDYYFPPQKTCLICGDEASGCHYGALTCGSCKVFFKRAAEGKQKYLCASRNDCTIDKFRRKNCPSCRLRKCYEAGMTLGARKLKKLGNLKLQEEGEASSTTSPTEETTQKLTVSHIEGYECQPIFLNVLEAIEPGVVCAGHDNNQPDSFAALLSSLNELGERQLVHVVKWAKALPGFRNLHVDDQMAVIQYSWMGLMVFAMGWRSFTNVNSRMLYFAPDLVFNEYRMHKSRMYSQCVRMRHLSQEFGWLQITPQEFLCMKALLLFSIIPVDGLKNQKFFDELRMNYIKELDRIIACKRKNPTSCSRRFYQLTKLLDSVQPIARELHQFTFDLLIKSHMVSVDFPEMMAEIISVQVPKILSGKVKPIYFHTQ

With `CC(C)[N+](=O)[O-]`, the outcome in [1], in assay [2], in [3], in [4], in assay [5] and in assay [6] was inactive. For the same compound, the compound was classed as inactive in [7] and in [8]. The Potency result in [9], in assay [10], in [11], in assay [12] and in assay [13] was “inactive” in each case.

On to `CCOc1nc(C(Cl)(Cl)Cl)ns1`, for which the outcome in assay [1], in assay [2], in assay [3], in assay [4], in assay [5] and in assay [6] was inactive. The compound was classed as inactive in [7] and in assay [8]. Besides, the Potency result in assay [9], in assay [10], in assay [11] and in assay [13] was “inactive” each time.

For the compound `N#CCBr`, the outcome in [1], in [3], in assay [4], in assay [5], in assay [6] and in assay [7] was inactive. The result in [8] and in [14] was inactive. The Potency result in assay [15], in [9], in assay [16], in assay [10], in [11] and in [12] was “inactive” in each case. The Potency entry in assay [13] is “inactive”.

Take `CCCCP(CCCC)CCCC`: the outcome in assay [1], in assay [2], in [3], in assay [4], in [5] and in assay [6] was inactive. Moreover, the compound was classed as inactive in assay [7] and in assay [8]. In addition, the Potency result in assay [9], in [16], in assay [11], in [12] and in assay [13] was “inactive” in each case.

Take `CC1CN1P(=O)(N1CC1C)N1CC1C` (configuration not stated): the call in [1], in [2], in [3], in assay [4], in assay [5] and in [6] was inactive. The compound was called inactive in assay [7] and in assay [8]. The Potency result in assay [9], in [10], in [11], in assay [12] and in [13] was “inactive” each time.

Turning to `COC(C)(C)C`, the compound was classed as inactive in assay [1], in assay [2], in [3], in assay [4], in assay [5] and in [6]. Further, the result in assay [7] and in [8] was inactive. Moreover, the Potency result in assay [9], in assay [10], in assay [11] and in [13] was “inactive” in each case.

For the compound `Cc1cccc(C#N)c1`, the compound was called inactive in assay [1], in [3], in assay [4], in assay [5], in [6] and in assay [7]. The outcome in assay [8] and in assay [14] was inactive. The Potency result in assay [15], in assay [9], in assay [16], in assay [10], in assay [11] and in assay [12] was “inactive” throughout. Moreover, the Potency result in [13] is “inactive”.

Take `CC(C)(C)NCC(O)c1cc(Cl)c(N)c(Cl)c1` (configuration not stated): the compound was classed as inactive in [1], in [2], in assay [3], in assay [4], in assay [5] and in [6]. Also, the call in assay [7], in assay [8], in assay [18] and in assay [20] was inactive. Further, the Potency result in [9], in [16], in assay [11], in assay [17], in assay [19] and in assay [13] was “inactive” each time.

For `CC(C1CC1)C(O)(Cn1cncn1)c1ccc(Cl)cc1` (configuration not stated), the compound was classed as inactive in assay [1], in [2], in assay [3], in assay [4], in assay [5] and in [6]. For the same compound, the compound was classed as inactive in assay [7] and in [8]. Further, the Potency entry in assay [9] and in assay [13] was “inactive” throughout. Also, the Potency in assay [16] was 48.3 µM (active).

With `O=[N+]([O-])c1cccc(O)c1`, the compound was classed as inactive in assay [1], in assay [2], in assay [3], in [4], in [5] and in [6]. Besides, the compound was classed as inactive in [7] and in [8]. Also, the Potency entry in assay [9], in assay [16], in assay [11] and in [13] was “inactive” in each case.
